# An excerpt weighted towards active compounds, which were near 21% of everything screened.
# NS1 function inh: influenza NS1 inhibition; AID 2326; 270,000 compounds, 0.4% hits; Potency, µM (series often up to 46.1 µM), for the others: at the highest dose activity, positive = more growth; calls by dose curve; note: potency is the fitted concentration of half-maximal effect; actives are rising curves; nearly all actives have a fitted effect of over 50% in size
#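 Compounds were scored for reversing the slow growth caused by influenza A NS1 in S. cerevisiae, measured by optical density at 600 nm. Assay medium contained 2% galactose at pH 6.0; NS1-free yeast of the same strain were the positive control.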
# Cycloheximide cs: counter-screen for Shiga toxin inhibitors: cycloheximide protein synthesis inhibition | cell reporter, cycloheximide protein synthesis inhibition counterscreen | max response, % | 300,000 compounds, 12% hits | AID 2314; in the data active = max response mostly above about 13%, no sharp cut-off; inactive = mostly below about 14%; note: read at 38.3 µM for the half of the compounds with a filed dose; 0% is about no effect
# Pf growth 96h: inhibits malaria parasite growth, 96 h; P. falciparum luciferase reporter growth, 96 h; Potency, µM (series often up to 28.7 µM), without a hit: at the highest dose activity change, negative = inhibition, actives largely listed as inhibitors; 320,000 compounds, 6.9% hits; note: potency is the fitted concentration of half-maximal effect; % is set by controls: 0 for no effect and ±100 for the full control effect
#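 Cell-based qHTS: luciferase-tagged P. falciparum in erythrocytes (2% hematocrit, 0.05% parasitemia final) incubated with compounds for 96 hours, 37 C, 5% CO2; luciferase detection reagent then added and luminescence measured.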
# Sm TGR block: S. mansoni TGR enzyme inhibition; Q962Y6; purified TGR, DTNB reduction, TNB absorbance 405 nm; Potency, µM (titrated, usually from 114 µM), inactives show top-dose activity change, negative = inhibition, actives largely listed as inhibitors; 360,000 compounds, 3% hits; note: potency is the fitted concentration of half-maximal effect; % is set by controls: 0 for no effect and ±100 for the full control effect; nearly all actives have a fitted effect of over 60% in size
#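 Kinetic colorimetric format: TGR-catalysed, NADPH-driven DTNB reduction monitored via TNB absorbance. Enzyme dispensed at 20 nM; compound exposure 15 min at room temperature before reaction start.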
# Shiga inhibitor: inhibitors of Shiga toxin in Vero cells. inhibition, % at 38.7 µM. Vero cells, Shiga toxin protein synthesis inhibition reporter. 290,000 compounds, 9.2% hits; in the data active = inhibition mostly above about 28%, no sharp cut-off; inactive = mostly below about 43%; note: 0% is about no effect
# Pf growth 48h: P. falciparum growth inhibition at 48 hours (one generation); P. falciparum luciferase growth in erythrocytes, 48 h; Potency, µM (series often up to 28.7 µM), inactives show at the top dose activity change, negative = inhibition, most hits filed as inhibitors; 310,000 compounds, 5.9% hits; AID 504832; note: potency is the fitted concentration of half-maximal effect; % is set by controls: 0 for no effect and ±100 for the full control effect
#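 Here the parasites carry a stable luciferase gene and grow inside erythrocytes in Albumax-based RPMI medium with compound for one erythrocytic cycle. Activity is scored as loss of luminescent signal.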
# * hit, by the source's call; ? = inconclusive; . = not tested or not shown; ! = a repeat was not active. Unless noted, calls come from the whole dose curve; as a rule, active = well fitted curve in the direction sought with a large enough effect; inconclusive = small, poorly fitted or top-dose-only effect, or another doubt; inactive = no such curve, though single readings can be large; an effect the other way counts as inactive or inconclusive.
SMILES,NS1 function inh,Cycloheximide cs,Pf growth 96h,Sm TGR block,Shiga inhibitor,Pf growth 48h
COc1ccc(OCC(=O)OCc2cc(=O)n3cc(C)sc3n2)cc1,.,.,.,-5%,.,.
COc1ccc(CC(=O)Nc2c3c(nn2C(C)(C)C)CS(=O)(=O)C3)cc1,11%,-2,31%,-22%,-29,3%
O=C(NCC1CCCO1)C(=O)c1c[nH]c2ccccc12 (stereo unspecified),.,27*,104%,5%,162*,69%
O=S(=O)(c1ccccc1)c1nnn2c1nc(NC1CCCCCC1)c1sccc12,.,.,.,-2%,.,.
COC(=O)C1=C(C)N(Cc2ccccc2)C(=NCc2cccc(Cl)c2)N[C@H]1c1ccccc1,0%,-3,?,10%,-3,4%
N/C(=N\OC(=O)c1ccncc1)c1cccc([N+](=O)[O-])c1,-8%,27*,-16%,1%,.,72%
CCOc1ccc(C(c2c(O)cc(C)n(Cc3ccco3)c2=O)N2CCCCC2)cc1 (stereo unspecified),.,.,.,7.1µM*,.,.
CC(=O)OCC(=O)N1N=C(c2ccc3ccccc3c2)CC1c1ccccc1 (stereo unspecified),.,33*,44%,-17%,67,85%
O=C(Nc1ccc(Br)cc1)Nc1ccccc1Cl,-1%,68*,-56%,-6%,103*,62%
Cc1ccc(C(=O)CN(C(=O)c2ccc(Cl)cc2)N2C(=O)CCC2=O)cc1,.,1,64%,-3%,1,47%
Nn1c(SCC(=O)Nc2ccc3c(c2)OCO3)nnc1-c1cccc(Cl)c1,3%,7,48%,-20%,12,18%
COc1ccc(NC(=O)C2C3C=CC4(O3)C2C(=O)N(CCCN2CCCCC2)C4C(=O)NC2CCCC(C)C2C)cc1 (stereo unspecified),-19%,-1,-9%,-15%,3,-14%
CCN(c1ccccc1)S(=O)(=O)c1ccc(OC)c(NC(=O)C2CC(=O)N(Cc3ccccc3)C2)c1 (stereo unspecified),-67%,-2,13µM*,2%,-5,6.6µM*
CS(=O)(=O)Nc1ccc(C(=O)Nc2ccccc2-c2ccccc2)cc1,-15%,-1,12µM*,2%,.,?
Cc1nn(-c2ccccc2)c(OC(=O)C(C)C)c1Sc1ccccc1,.,.,.,2%,.,.
CCCCCCc1nc(C(N)=O)c2[nH]c(=O)n(-c3ccc(OCC)cc3)c2n1,11%,-2,-9%,-1%,-6,-18%
O=C1/C(=C\c2cc(Br)cc(Br)c2O)SC(=S)N1Cc1ccccc1,-5%,-4,11%,40µM*,-5,?
CO[C@H]1C[C@@H]2CC[C@@H](C)[C@@](O)(O2)C(=O)C(=O)N2CCCC[C@H]2C(=O)O[C@H]([C@H](C)C[C@@H]2CC[C@@H](O)[C@H](OC)C2)CC(=O)[C@H](C)/C=C(\C)[C@@H](O)[C@@H](OC)C(=O)[C@H](C)C[C@H](C)/C=C/C=C/C=C/1C,.,.,1.5µM*,.,.,1.5µM*
C=CCN=C1N[C@@H](c2ccccc2)C(C(=O)OC)=C(C)N1CCOC,8%,-3,10µM*!,6%,-7,34%
COC(=O)C1CCN(C(=O)CSc2nnc(-c3ccncc3)o2)CC1,8%,-3,5.2µM*,2%,-6,13%
CCC(CC)N1CCN(CC2CC=CCC2)CC1 (stereo unspecified),.,-2,15%,6%,-3,-3%
O=C(O)/C=C/C(=O)Nc1ccc2c(c1)C(=O)c1ccccc1C2=O,-7%,62*,12%,50µM*,135*,29%
Cc1ccc(C)c(N2CCN(C(=O)Nc3cn(CC(C)C)c(=O)c4ccccc34)CC2)c1,.,.,.,7%,.,.
C/C(=N\NC(=O)c1cccc(N/N=C(\C)c2ccco2)c1)c1ccco1,.,29*,7%,-28%,90*,0%
CC1(C)Cc2c(sc3c2c(=N)n(Cc2ccco2)c(=O)n3CC(=O)Nc2ccccc2)CO1,.,14,8%,21%,14,?
SMILES,NS1 function inh,Cycloheximide cs,Pf growth 96h,Sm TGR block,Shiga inhibitor,Pf growth 48h
Cc1ccc(C(C(=O)NC2CCCCC2)N(C(=O)Cc2c[nH]c3ccccc23)c2ccccc2C)o1 (stereo unspecified),24%,-1,12%,-6%,-14,?
CC(C)c1ccc(NC(=O)CSC2=Nc3ccccc3C3=NC(CCC(=O)NCc4ccco4)C(=O)N23)cc1 (stereo unspecified),.,.,.,-3%,.,.
CC(C)c1ccc(NC(=S)NC2CCCCCC2)cc1,-9%,32*,3%,12%,69*,-23%
Cc1ccc(S(=O)(=O)Nc2ccc(C(=O)OCC(=O)N(CCC#N)c3ccccc3)cc2)cc1C,?,-2,7%,1%,-10,23%
CC1C(=O)CCN(C(C)(C)C)C1C (stereo unspecified),-3%,-3,8.3µM*,1%,-1,?
Cc1ccc2nc3c(cc(C(N)=S)c(=N)n3CCCOC(C)C)c(=O)n2c1,5%,-1,1.5µM*,-23%,10,12µM*
O=C(C1CC1)N1CCCC(c2ccc(Cl)cc2)=N1,.,-5,-7%,1%,-8,46%
O=C(Nc1ccccn1)c1cccc(S(=O)(=O)N2CCCc3ccccc32)c1,.,.,10µM*,0%,.,7.4µM*
COc1ccccc1CC(=O)Nc1ccc(S(=O)(=O)N2CCOCC2)cc1,10%,-7,29%,-12%,-4,-19%
O=C(NCC(c1ccc2c(c1)OCO2)N1CCOCC1)c1ccccc1F (stereo unspecified),.,.,.,-14%,.,.
Cc1ccc(-c2cc(C(=O)N3CCN(S(=O)(=O)c4ccc(Br)cc4)CC3)[nH]n2)cc1C,.,.,.,-1%,.,.
NC(=O)c1sc2nc(-c3cccs3)ccc2c1N,1%,49*,108%,7%,64*,86%
COCCNC(=O)c1sc2nc(-c3ccccc3)cn2c1C,-7%,29*,52%,?,70*,56%
Cc1cccc(OCCn2c(-c3ccc(Cl)cc3)nc3ccccc3c2=O)c1,.,.,.,1%,.,.
COc1cc(/C=N/NC(=O)c2ccoc2C)cc(OC)c1O,7%,47*,2.6µM*,-6%,83*,0%
CC1CC(C)CN(CCCNC(=O)CN2C(=O)c3cccnc3Oc3ccc(Cl)cc32)C1 (stereo unspecified),0%,-3,?,7%,-15,10µM*
CC(C)OCCCNC(=O)c1ccc2c(c1)N(Cc1c(F)cccc1Cl)C(=O)c1ccccc1S2,.,.,.,11%,.,.
N#Cc1c(-c2ccc(Cl)cc2)ccnc1N1CCOCC1,.,26*,4.7µM*,1%,46*,?
NS(=O)(=O)c1ccc(CCNC(=O)c2cc(-c3ccco3)nc3ccccc23)cc1,.,.,?,8.9µM*,.,?
O=C(N/N=C\c1ccc([N+](=O)[O-])o1)C1COc2ccccc2O1 (stereo unspecified),.,22*,-18%,?,67*,?
C=CCNC(=O)/C(=C/c1cccc([N+](=O)[O-])c1)NC(=O)c1ccccc1,.,-2,16%,-5%,-6,1%
O=C1CCC(/C=C/c2ccccc2)=NN1Cc1ccccc1,.,12,-11%,2%,17,3%

# Assay outcomes (PubChem BioAssay)
